According to PubChem BioAssay AID1159580 (chemical genetic matrix, 2015):
In all, about 5,500 compounds went through this assay and about 2,000 (36%) were called active. Inconclusive results (about 18%) are left out. No stated cut-off is given here; in the data, active means normalized growth mostly below about 0.91 (no sharp cut-off); inconclusive means no clear call, values can overlap the other calls; inactive means mostly above about 0.92. The list shows a part of the results.

Assay: chemical genetic growth profiling, strain panel (AID 1159580);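 further: tested at 20 µM; growth read once vehicle control cultures reached saturation at 30 °C; 1 = growth at the plate median or of vehicle wells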
Settings: growth OD

Measured: normalized growth

O=C(O)/C=C/c1ccc(O)c(O)c1
inactive: S. cerevisiae deletion strains, locus YJR043C, strain POL32, stronger effect = lower value 1.01 | S. cerevisiae deletion strains, locus YJR066W, strain TOR1, stronger effect = lower value 0.95 | S. cerevisiae deletion strains, locus YKL009W, strain mrt4, stronger effect = lower value 1.05 | S. cerevisiae deletion strains, locus YKL068W, stronger effect = lower value 1.01 | S. cerevisiae deletion strains, locus YKL085W, strain MDH1 (second series), stronger effect = lower value 1.02 | S. cerevisiae deletion strains, locus YKL085W, strain MDH1, stronger effect = lower value 1.02 | S. cerevisiae deletion strains, locus YKL160W, strain elf1, stronger effect = lower value 1 | S. cerevisiae deletion strains, locus YKL190W, strain CNB1, stronger effect = lower value 1.01 | S. cerevisiae deletion strains, locus YKR001C, strain vps1, stronger effect = lower value 1 | S. cerevisiae deletion strains, locus YKR026C, strain gcn3, stronger effect = lower value 1 | S. cerevisiae deletion strains, locus YKR091W, strain srl3, stronger effect = lower value 1 | S. cerevisiae deletion strains, locus YLL001W, strain dnm1, stronger effect = lower value 0.992 | S. cerevisiae deletion strains, locus YLL026W, stronger effect = lower value 0.992 | S. cerevisiae deletion strains, locus YLL041C, strain sdh2, stronger effect = lower value 1 | S. cerevisiae deletion strains, locus YLR027C, strain aat2, stronger effect = lower value 0.989 | S. cerevisiae deletion strains, locus YLR039C, strain RIC1, stronger effect = lower value 1.01 | S. cerevisiae deletion strains, locus YLR058C, strain SHM2, stronger effect = lower value 1.01 | S. cerevisiae deletion strains, locus YLR102C, strain apc9, stronger effect = lower value 1.01 | S. cerevisiae deletion strains, locus YLR113W, strain HOG1, stronger effect = lower value 0.985 | S. cerevisiae deletion strains, locus YLR221C, strain rsa3, stronger effect = lower value 1 | S. cerevisiae deletion strains, locus YLR258W, strain gsy2, stronger effect = lower value 0.999 | S. cerevisiae deletion strains, locus YLR262C, strain YPT6 (second series), stronger effect = lower value 0.993 | S. cerevisiae deletion strains, locus YLR262C, strain YPT6, stronger effect = lower value 0.998 | S. cerevisiae deletion strains, locus YLR268W, strain sec22, stronger effect = lower value 1.03 | S. cerevisiae deletion strains, locus YLR320W, strain mms22, stronger effect = lower value 1.02 | S. cerevisiae deletion strains, locus YLR330W, strain CHS5, stronger effect = lower value 1.02 | S. cerevisiae deletion strains, locus YLR342W, strain FKS1 (second series), stronger effect = lower value 1.07 | S. cerevisiae deletion strains, locus YLR342W, strain FKS1, stronger effect = lower value 1.01 | S. cerevisiae deletion strains, locus YLR357W, strain rsc2, stronger effect = lower value 1.01 | S. cerevisiae deletion strains, locus YLR370C, strain arc18, stronger effect = lower value 1 | S. cerevisiae deletion strains, locus YLR371W, strain rom2, stronger effect = lower value 1.01 | S. cerevisiae deletion strains, locus YLR384C, strain iki3, stronger effect = lower value 0.999 | S. cerevisiae deletion strains, locus YLR418C, strain cdc73, stronger effect = lower value 1.05 | S. cerevisiae deletion strains, locus YML016C, strain PPZ1, stronger effect = lower value 1.01 | S. cerevisiae deletion strains, locus YML032C, strain rad52, stronger effect = lower value 0.998 | S. cerevisiae deletion strains, locus YML120C, strain ndi1, stronger effect = lower value 1.01 | S. cerevisiae deletion strains, locus YML124C, strain tub3, stronger effect = lower value 1 | S. cerevisiae deletion strains, locus YMR058W, strain fet3, stronger effect = lower value 1.01 | S. cerevisiae deletion strains, locus YMR078C, strain ctf18, stronger effect = lower value 1.01 | S. cerevisiae deletion strains, locus YMR125W, strain sto1, stronger effect = lower value 1 | S. cerevisiae deletion strains, locus YMR129W, stronger effect = lower value 1 | S. cerevisiae deletion strains, locus YMR205C, strain PFK2, stronger effect = lower value 0.999 | S. cerevisiae deletion strains, locus YMR223W, strain ubp8, stronger effect = lower value 0.997 | S. cerevisiae deletion strains, locus YMR231W, strain pep5, stronger effect = lower value 0.98 | S. cerevisiae deletion strains, locus YMR307W, strain GAS1, stronger effect = lower value 1.04 | S. cerevisiae deletion strains, locus YNL067W, strain RPL9B, stronger effect = lower value 0.994 | S. cerevisiae deletion strains, locus YNL071W, strain lat1, stronger effect = lower value 1.01 | S. cerevisiae deletion strains, locus YNL153C, strain GIM3, stronger effect = lower value 0.999 | S. cerevisiae deletion strains, locus YNL175C, strain NOP13, stronger effect = lower value 1 | S. cerevisiae deletion strains, locus YNL183C, strain NPR1, stronger effect = lower value 0.971 | S. cerevisiae deletion strains, locus YNL197C, strain WHI3, stronger effect = lower value 1.01 | S. cerevisiae deletion strains, locus YNL209W, strain ssb2, stronger effect = lower value 0.998 | S. cerevisiae deletion strains, locus YNL224C, strain SQS1, stronger effect = lower value 0.997 | S. cerevisiae deletion strains, locus YNL233W, strain BNI4, stronger effect = lower value 1 | S. cerevisiae deletion strains, locus YNL248C, strain rpa49, stronger effect = lower value 1 | S. cerevisiae deletion strains, locus YNL250W, strain rad50, stronger effect = lower value 1 | S. cerevisiae deletion strains, locus YNL271C, strain bni1, stronger effect = lower value 0.998 | S. cerevisiae deletion strains, locus YNL298W, strain CLA4, stronger effect = lower value 0.98 | S. cerevisiae deletion strains, locus YNL307C, strain MCK1, stronger effect = lower value 1.01 | S. cerevisiae deletion strains, locus YNL322C, strain KRE1 (second series), stronger effect = lower value 0.998 | S. cerevisiae deletion strains, locus YNL322C, strain KRE1, stronger effect = lower value 1.02 | S. cerevisiae deletion strains, locus YNR049C, strain mso1, stronger effect = lower value 1.01 | S. cerevisiae deletion strains, locus YNR052C, strain pop2, stronger effect = lower value 0.993 | S. cerevisiae deletion strains, locus YOL012C, strain htz1 0.725 | S. cerevisiae deletion strains, locus YOL147C, strain pex11, stronger effect = lower value 1.01 | S. cerevisiae deletion strains, locus YOR001W, strain rrp6, stronger effect = lower value 1.02 | S. cerevisiae deletion strains, locus YOR061W, strain CKA2, stronger effect = lower value 1.02 | S. cerevisiae deletion strains, locus YOR069W, strain VPS5, stronger effect = lower value 1.01 | S. cerevisiae deletion strains, locus YOR070C, strain gyp1, stronger effect = lower value 0.972 | S. cerevisiae deletion strains, locus YOR080W, strain dia2, stronger effect = lower value 1 | S. cerevisiae deletion strains, locus YOR083W, strain WHI5 (second series), stronger effect = lower value 1.01 | S. cerevisiae deletion strains, locus YOR083W, strain WHI5, stronger effect = lower value 1 | S. cerevisiae deletion strains, locus YOR106W, strain vam3, stronger effect = lower value 1.04 | S. cerevisiae deletion strains, locus YOR136W, strain idh2, stronger effect = lower value 1.02 | S. cerevisiae deletion strains, locus YOR144C, strain elg1, stronger effect = lower value 1.01 | S. cerevisiae deletion strains, locus YOR184W, strain ser1, stronger effect = lower value 1 | S. cerevisiae deletion strains, locus YOR231W, strain MKK1, stronger effect = lower value 1.03 | S. cerevisiae deletion strains, locus YOR265W, strain rbl2, stronger effect = lower value 0.988 | S. cerevisiae deletion strains, locus YOR270C, strain vph1, stronger effect = lower value 1 | S. cerevisiae deletion strains, locus YOR290C, strain snf2, stronger effect = lower value 1.01 | S. cerevisiae deletion strains, locus YOR316C, strain cot1, stronger effect = lower value 1 | S. cerevisiae deletion strains, locus YPL051W, strain arl3, stronger effect = lower value 0.994 | S. cerevisiae deletion strains, locus YPL055C, strain LGE1, stronger effect = lower value 1.01 | S. cerevisiae deletion strains, locus YPL078C, strain atp4, stronger effect = lower value 1 | S. cerevisiae deletion strains, locus YPL106C, strain sse1, stronger effect = lower value 0.992 | S. cerevisiae deletion strains, locus YPL240C, strain hsp82, stronger effect = lower value 1 | S. cerevisiae deletion strains, locus YPL256C, strain CLN2, stronger effect = lower value 0.985 | S. cerevisiae deletion strains, locus YPR119W, strain clb2, stronger effect = lower value 1.01 | S. cerevisiae deletion strains, locus YPR141C, strain kar3, stronger effect = lower value 1.04 | S. cerevisiae deletion strains, locus YPR163C, strain tif3, stronger effect = lower value 1 | S. cerevisiae deletion strains, locus YPR167C, strain met16, stronger effect = lower value 1.02 | S. cerevisiae deletion strains, strain wtn01, stronger effect = lower value 1.04 | S. cerevisiae strains, strain wild type, stronger effect = lower value 1.01
